Experimental data taken from the supplement of paper PMC10849652.
Of roughly 7,900 targets only a part is listed; those with a hit were picked by preference. About 0.6% of all pairs of compound and target were hits.

How the values were obtained:
Test in all cases: log2 fold change, soluble protein after heating vs DMSO (PISA); higher = thermal stabilisation; K562 cells, 10 uM, 30 min; active = over 0.2 and 3.5 SD of the protein, either way, in both replicates (recomputed)
[1] = compound: NC(=O)Nc1cc(-c2cccc(F)c2)sc1C(=O)N[C@H]1CCCNC1
How it was run: (§1)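 K562 cells at 2×10^6 cells/mL were exposed to 10 μM compound for 30 min, then aliquots were heated for 3 min across 48°C-58°C, pooled, and extracted in PBS containing 0.5% NP-40 at 4°C. The supernatant after 21,000xg for 90 min was taken as soluble protein and measured by TMTpro 16plex LC-MS/MS with channel sums equalised. Thermal stability is reported relative to control samples, with values from duplicates. Fold changes are given on a log2 scale.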

[2] = compound: NC(=O)c1cnc(N[C@@H]2CCCC[C@@H]2N)nc1Nc1cccc(-n2nccn2)c1
How it was run: as §1

[3] = compound: NC1(c2ccc(-c3nc4ccn5c(=O)[nH]nc5c4cc3-c3ccccc3)cc2)CCC1
How it was run: as §1

[4] = compound: NCC(=O)Nc1ccc(-n2nc(C(F)(F)F)cc2-c2ccc3c(ccc4ccccc43)c2)cc1
How it was run: as §1

entinostat = compound: Nc1ccccc1NC(=O)c1ccc(CNC(=O)OCc2cccnc2)cc1 [entinostat]
How it was run: as §1

vorinostat = compound: O=C(CCCCCCC(=O)Nc1ccccc1)NO [vorinostat]
How it was run: as §1

citarinostat = compound: O=C(CCCCCCNC(=O)c1cnc(N(c2ccccc2)c2ccccc2Cl)nc1)NO [citarinostat]
How it was run: as §1

silmitasertib = compound: O=C(O)c1ccc2c(c1)nc(Nc1cccc(Cl)c1)c1ccncc12 [silmitasertib]
How it was run: as §1

[5] = compound: O=C1NC(=O)C(c2cnc3ccccn23)=C1c1cn2c3c(cc(F)cc13)CN(C(=O)N1CCCCC1)CC2
How it was run: as §1

[6] = compound: c1cc(OCCN2CCCCC2)cc(-c2n[nH]c3ccc(-c4nnc[nH]4)cc23)c1
How it was run: as §1

Measured: log2 fold change

CYBA (UniProt P13498)
inactive: [1] -0.028 | [2] -0.141 | [3] -0.044 | [4] -0.13 | entinostat -0.004 | vorinostat 0.018 | citarinostat -0.01 | silmitasertib 0 | [5] -0.01 | [6] -0.041

CTSZ (UniProt Q9UBR2)
inactive: [1] -0.029 | [2] -0.005 | [4] 0.044 | entinostat -0.023 | vorinostat 0.013 | citarinostat 0.019 | silmitasertib 0.008 | [5] -0.047 | [6] 0.006
active: [3] -0.511

EFCAB14 (UniProt O75071)
Sequence of UniProt O75071 (O75071 whole entry, looked up): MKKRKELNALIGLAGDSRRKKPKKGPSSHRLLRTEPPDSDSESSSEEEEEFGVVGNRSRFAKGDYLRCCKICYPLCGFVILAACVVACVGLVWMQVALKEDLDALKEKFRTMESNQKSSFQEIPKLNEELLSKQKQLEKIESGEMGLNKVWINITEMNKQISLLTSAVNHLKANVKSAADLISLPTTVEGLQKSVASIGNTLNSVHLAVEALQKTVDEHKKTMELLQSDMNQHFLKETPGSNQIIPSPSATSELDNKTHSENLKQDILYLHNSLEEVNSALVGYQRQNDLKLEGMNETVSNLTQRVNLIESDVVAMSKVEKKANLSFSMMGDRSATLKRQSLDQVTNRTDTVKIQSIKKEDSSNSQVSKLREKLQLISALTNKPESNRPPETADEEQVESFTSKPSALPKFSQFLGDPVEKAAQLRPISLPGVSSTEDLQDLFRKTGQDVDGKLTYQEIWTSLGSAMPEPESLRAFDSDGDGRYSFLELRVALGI
inactive: [1] 0.024 | [2] 0.218 | [3] -0.123 | [4] -0.006 | entinostat 0.007 | vorinostat -0.057 | citarinostat 0.181 | silmitasertib 0.022 | [5] -0.031 | [6] -0.075

FAM207A (UniProt Q9NSI2)
inactive: [1] -0.005 | [2] 0.076 | [3] -0.165 | [4] -0.042 | entinostat 0.052 | vorinostat 0.015 | citarinostat 0.106 | silmitasertib 0.356 | [5] 0.099 | [6] -0.117

CWC27 (UniProt Q6UX04)
inactive: [1] -0.062 | [2] 0.016 | [3] -0.142 | [4] -0.103 | entinostat 0.113 | vorinostat 0.062 | citarinostat 0.089 | silmitasertib 0.062 | [5] -0.092 | [6] 0.026

DPP8 (UniProt Q6V1X1)
Sequence of UniProt Q6V1X1 (Q6V1X1 whole entry, looked up): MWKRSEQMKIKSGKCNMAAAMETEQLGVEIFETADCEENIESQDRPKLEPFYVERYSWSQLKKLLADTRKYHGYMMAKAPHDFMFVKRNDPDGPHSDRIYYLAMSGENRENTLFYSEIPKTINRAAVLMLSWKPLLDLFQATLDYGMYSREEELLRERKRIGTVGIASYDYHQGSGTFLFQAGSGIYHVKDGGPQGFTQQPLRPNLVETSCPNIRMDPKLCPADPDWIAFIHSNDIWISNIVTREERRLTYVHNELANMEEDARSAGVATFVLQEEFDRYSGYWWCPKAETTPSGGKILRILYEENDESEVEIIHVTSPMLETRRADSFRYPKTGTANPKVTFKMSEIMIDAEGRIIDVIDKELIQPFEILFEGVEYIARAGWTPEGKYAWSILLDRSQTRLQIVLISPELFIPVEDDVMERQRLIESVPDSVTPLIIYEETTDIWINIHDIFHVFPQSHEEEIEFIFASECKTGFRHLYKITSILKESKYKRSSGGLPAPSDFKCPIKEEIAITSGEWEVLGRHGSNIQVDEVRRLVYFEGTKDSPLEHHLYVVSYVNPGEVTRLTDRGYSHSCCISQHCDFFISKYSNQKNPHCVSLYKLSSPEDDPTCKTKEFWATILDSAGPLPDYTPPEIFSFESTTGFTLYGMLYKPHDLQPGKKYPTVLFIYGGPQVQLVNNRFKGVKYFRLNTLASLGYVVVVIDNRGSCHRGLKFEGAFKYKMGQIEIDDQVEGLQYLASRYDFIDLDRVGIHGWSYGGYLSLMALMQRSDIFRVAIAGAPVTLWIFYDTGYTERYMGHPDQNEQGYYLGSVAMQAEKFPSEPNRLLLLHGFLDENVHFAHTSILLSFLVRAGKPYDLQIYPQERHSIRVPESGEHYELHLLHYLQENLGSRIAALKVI
active: citarinostat -0.325
inactive: [1] -0.243 | [2] -0.126 | [3] -0.04 | [4] -0.079 | entinostat -0.124 | vorinostat -0.021 | silmitasertib 0.063 | [5] -0.114 | [6] 0.219

EIF4A1 (UniProt P60842)
Sequence of UniProt P60842 (P60842 whole entry, looked up): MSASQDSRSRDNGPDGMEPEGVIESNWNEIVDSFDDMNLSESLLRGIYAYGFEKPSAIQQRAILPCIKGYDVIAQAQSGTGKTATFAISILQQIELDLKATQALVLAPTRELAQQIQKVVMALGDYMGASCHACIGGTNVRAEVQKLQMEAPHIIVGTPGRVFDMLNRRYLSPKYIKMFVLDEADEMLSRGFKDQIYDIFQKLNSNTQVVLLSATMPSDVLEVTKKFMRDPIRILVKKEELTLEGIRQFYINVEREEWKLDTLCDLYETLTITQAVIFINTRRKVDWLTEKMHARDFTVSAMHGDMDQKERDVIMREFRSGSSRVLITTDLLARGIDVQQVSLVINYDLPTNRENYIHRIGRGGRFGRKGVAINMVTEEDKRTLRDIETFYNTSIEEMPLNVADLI
inactive: [1] 0.148 | [2] -0.08 | [3] -0.029 | [4] -0.044 | entinostat 0.079 | vorinostat 0.068 | citarinostat 0.088 | silmitasertib -0.01 | [5] -0.01 | [6] -0.05

FAM83D (UniProt Q9H4H8)
inactive: [1] -0.031 | [2] -0.073 | [3] -0.072 | [4] 0.075 | entinostat 0.008 | vorinostat 0.066 | citarinostat 0.115 | silmitasertib 0.048 | [5] -0.058 | [6] 0.059

ERCC6 (UniProt Q03468)
inactive: [1] -0.288 | [2] -0.022 | [3] -0.062 | [4] 0.034 | entinostat -0.191 | vorinostat -0.003 | citarinostat -0.213 | silmitasertib 0.079 | [5] 0.013 | [6] -0.236

CTU1 (UniProt Q7Z7A3)
Sequence of UniProt Q7Z7A3 (Q7Z7A3 whole entry, looked up): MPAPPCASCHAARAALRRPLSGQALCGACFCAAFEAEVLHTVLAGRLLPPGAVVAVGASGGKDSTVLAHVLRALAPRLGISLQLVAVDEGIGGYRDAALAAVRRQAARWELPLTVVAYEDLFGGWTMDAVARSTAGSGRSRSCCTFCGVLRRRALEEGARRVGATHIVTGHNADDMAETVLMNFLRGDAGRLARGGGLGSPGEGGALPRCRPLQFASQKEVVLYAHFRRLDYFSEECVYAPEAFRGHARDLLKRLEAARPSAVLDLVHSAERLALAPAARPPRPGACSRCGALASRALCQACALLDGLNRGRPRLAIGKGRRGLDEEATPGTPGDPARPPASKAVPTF
inactive: [1] 0.038 | [2] -0.015 | [3] -0.199 | [4] -0.142 | entinostat 0.023 | vorinostat 0.075 | citarinostat 0.049 | silmitasertib 0.021 | [5] 0 | [6] 0.008

DNAJB1 (UniProt P25685)
inactive: [1] -0.006 | [2] -0.041 | [3] -0.09 | [4] -0.083 | entinostat 0.013 | vorinostat 0.034 | citarinostat 0.044 | silmitasertib 0.011 | [5] -0.005 | [6] -0.04

DHX16 (UniProt O60231)
inactive: [1] 0.005 | [2] 0.018 | [3] -0.021 | [4] -0.044 | entinostat 0.013 | vorinostat 0.001 | citarinostat 0.049 | silmitasertib -0.142 | [5] -0.012 | [6] -0.041

DTWD1 (UniProt Q8N5C7)
inactive: [1] -0.001 | [2] 0.014 | [3] -0.147 | [4] -0.04 | entinostat 0.063 | citarinostat -0.001 | silmitasertib -0.004 | [5] 0.014 | [6] -0.064
active: vorinostat 0.246

ELOVL1 (UniProt Q9BW60)
Sequence of UniProt Q9BW60 (Q9BW60 whole entry, looked up): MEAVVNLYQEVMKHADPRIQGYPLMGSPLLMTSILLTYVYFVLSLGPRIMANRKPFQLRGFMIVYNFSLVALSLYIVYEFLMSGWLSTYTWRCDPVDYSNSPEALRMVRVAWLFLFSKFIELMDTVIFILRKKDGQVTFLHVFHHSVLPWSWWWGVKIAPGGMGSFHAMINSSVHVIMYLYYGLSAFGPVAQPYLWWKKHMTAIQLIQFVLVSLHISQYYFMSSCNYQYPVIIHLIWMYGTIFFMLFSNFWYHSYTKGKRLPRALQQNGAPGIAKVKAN
inactive: [1] 0.017 | [2] -0.191 | [3] -0.087 | [4] -0.055 | entinostat 0.05 | vorinostat 0.321 | citarinostat -0.006 | silmitasertib -0.046 | [5] 0.002 | [6] 0.035

DCTN1 isoform 4 (UniProt Q14203)
inactive: [1] 0.002 | [2] -0.052 | [3] -0.033 | [4] 0.019 | entinostat 0.049 | vorinostat 0.029 | citarinostat 0.007 | silmitasertib 0.046 | [5] 0.081 | [6] -0.089

E2F4 (UniProt Q16254)
inactive: [1] 0.004 | [2] -0.052 | [3] -0.105 | [4] -0.032 | entinostat 0.016 | vorinostat -0.052 | citarinostat 0.067 | silmitasertib 0.001 | [5] 0.015 | [6] 0.005

FAM122A (UniProt Q96E09)
inactive: [1] -0.031 | [2] 0.076 | [3] -0.048 | [4] 0.023 | entinostat 0.143 | vorinostat 0.025 | citarinostat -0.009 | silmitasertib 0.005 | [5] -0.052 | [6] 0.062

EXOC2 (UniProt Q96KP1)
inactive: [1] 0.039 | [2] -0.084 | [3] -0.218 | [4] -0.024 | entinostat 0.052 | vorinostat -0.013 | citarinostat 0.105 | silmitasertib 0.035 | [5] 0.028 | [6] -0.102

EDC4 (UniProt Q6P2E9)
Sequence of UniProt Q6P2E9 (Q6P2E9 whole entry, looked up): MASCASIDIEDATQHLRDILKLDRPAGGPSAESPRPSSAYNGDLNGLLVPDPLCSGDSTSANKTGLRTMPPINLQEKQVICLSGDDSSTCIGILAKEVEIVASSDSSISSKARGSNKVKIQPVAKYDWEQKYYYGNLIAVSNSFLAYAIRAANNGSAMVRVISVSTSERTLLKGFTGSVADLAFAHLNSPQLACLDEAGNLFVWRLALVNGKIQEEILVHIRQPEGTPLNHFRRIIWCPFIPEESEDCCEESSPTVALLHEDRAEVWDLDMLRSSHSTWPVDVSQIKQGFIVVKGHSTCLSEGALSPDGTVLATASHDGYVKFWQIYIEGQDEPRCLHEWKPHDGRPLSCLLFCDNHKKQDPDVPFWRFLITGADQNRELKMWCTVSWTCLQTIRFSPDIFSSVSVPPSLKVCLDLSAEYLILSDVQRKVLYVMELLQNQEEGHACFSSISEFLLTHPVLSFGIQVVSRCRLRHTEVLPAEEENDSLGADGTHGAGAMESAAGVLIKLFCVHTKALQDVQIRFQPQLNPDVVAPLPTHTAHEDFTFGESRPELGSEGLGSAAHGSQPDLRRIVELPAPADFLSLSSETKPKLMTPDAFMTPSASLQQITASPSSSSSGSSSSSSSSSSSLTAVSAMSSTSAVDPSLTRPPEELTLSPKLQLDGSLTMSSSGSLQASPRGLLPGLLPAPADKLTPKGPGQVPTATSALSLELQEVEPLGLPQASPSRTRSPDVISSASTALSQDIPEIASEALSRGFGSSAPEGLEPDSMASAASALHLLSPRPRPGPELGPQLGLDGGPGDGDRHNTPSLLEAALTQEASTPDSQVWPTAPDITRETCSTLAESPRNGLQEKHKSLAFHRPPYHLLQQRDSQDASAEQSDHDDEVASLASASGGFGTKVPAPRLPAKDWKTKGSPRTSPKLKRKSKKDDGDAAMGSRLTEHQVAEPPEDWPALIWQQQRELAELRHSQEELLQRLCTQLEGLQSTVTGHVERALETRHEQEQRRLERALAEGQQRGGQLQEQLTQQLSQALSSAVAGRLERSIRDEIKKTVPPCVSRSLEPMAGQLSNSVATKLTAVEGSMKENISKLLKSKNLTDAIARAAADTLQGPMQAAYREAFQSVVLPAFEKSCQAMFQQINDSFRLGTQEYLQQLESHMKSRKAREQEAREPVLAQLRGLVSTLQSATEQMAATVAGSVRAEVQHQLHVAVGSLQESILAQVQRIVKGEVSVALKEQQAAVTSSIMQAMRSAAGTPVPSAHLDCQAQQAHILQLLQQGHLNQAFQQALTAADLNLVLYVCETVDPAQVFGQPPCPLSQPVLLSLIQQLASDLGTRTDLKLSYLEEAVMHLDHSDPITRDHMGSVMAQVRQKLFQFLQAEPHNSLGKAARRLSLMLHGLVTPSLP
active: [6] -0.253
inactive: [1] -0.06 | [2] -0.024 | [3] -0.026 | [4] -0.082 | entinostat 0.026 | vorinostat -0.023 | citarinostat 0.035 | silmitasertib -0.05 | [5] -0.066

DHX40 (UniProt Q8IX18)
Sequence of UniProt Q8IX18 (Q8IX18 whole entry, looked up): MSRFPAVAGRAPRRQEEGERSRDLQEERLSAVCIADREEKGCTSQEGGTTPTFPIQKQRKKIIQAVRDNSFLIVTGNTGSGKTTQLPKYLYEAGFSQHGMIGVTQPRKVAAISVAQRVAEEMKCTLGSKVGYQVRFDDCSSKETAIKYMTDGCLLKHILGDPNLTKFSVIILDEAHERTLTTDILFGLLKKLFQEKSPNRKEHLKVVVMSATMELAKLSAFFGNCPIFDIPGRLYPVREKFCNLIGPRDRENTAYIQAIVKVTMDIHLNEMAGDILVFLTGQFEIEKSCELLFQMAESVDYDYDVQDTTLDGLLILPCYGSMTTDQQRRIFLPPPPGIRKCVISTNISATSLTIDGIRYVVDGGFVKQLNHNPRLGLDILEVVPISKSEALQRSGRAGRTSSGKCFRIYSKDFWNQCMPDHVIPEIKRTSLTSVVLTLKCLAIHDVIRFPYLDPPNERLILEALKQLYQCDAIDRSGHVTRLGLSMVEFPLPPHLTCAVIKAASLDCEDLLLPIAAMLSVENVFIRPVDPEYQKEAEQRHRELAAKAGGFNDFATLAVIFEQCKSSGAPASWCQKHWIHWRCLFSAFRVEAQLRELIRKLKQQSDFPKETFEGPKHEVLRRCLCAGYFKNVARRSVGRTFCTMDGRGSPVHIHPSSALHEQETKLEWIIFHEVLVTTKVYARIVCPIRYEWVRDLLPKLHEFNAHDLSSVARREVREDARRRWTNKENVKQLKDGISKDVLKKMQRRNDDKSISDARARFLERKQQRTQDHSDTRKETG
inactive: [1] -0.093 | [2] -0.036 | [3] -0.157 | [4] -0.042 | entinostat -0.004 | vorinostat -0.097 | citarinostat 0.081 | silmitasertib -0.027 | [5] -0.116 | [6] -0.04

FAM160B1 (UniProt Q5W0V3)
inactive: [1] 0.04 | [2] -0.038 | [4] -0.043 | entinostat 0.026 | vorinostat 0.139 | citarinostat 0.069 | silmitasertib -0.026 | [5] -0.064 | [6] 0
active: [3] -0.211

FAM114A2 (UniProt Q9NRY5)
inactive: [1] 0.023 | [2] -0.089 | [3] -0.151 | [4] -0.062 | entinostat 0.051 | vorinostat 0.034 | citarinostat 0.05 | silmitasertib 0.02 | [5] -0.016 | [6] -0.013

EMD (UniProt P50402)
inactive: [1] -0.012 | [2] -0.064 | [3] -0.068 | [4] -0.041 | entinostat -0.031 | vorinostat -0.017 | citarinostat -0.076 | silmitasertib 0.054 | [5] -0.084 | [6] -0.141

CTSL (UniProt P07711)
Sequence of UniProt P07711 (P07711 whole entry, looked up): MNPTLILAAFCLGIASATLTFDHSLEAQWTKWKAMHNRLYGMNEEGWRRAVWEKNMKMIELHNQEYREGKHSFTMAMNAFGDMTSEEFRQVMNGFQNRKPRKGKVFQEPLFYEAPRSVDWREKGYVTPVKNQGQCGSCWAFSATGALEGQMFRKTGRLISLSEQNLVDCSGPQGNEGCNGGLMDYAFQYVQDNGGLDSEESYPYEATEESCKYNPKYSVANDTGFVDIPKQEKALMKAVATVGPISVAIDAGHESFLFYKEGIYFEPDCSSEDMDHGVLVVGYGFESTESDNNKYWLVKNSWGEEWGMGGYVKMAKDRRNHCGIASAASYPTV
inactive: [1] 0.082 | [2] -0.045 | [3] -0.123 | [4] 0.039 | entinostat -0.074 | vorinostat -0.053 | citarinostat -0.018 | silmitasertib 0.027 | [5] -0.079 | [6] -0.011

ERLIN1 (UniProt O75477)
inactive: [1] 0.083 | [2] -0.068 | [3] -0.066 | [4] -0.043 | entinostat 0.111 | vorinostat 0.074 | citarinostat -0.01 | silmitasertib -0.009 | [5] 0.084 | [6] -0.045

DAG1 (UniProt Q14118)
inactive: [1] -0.035 | [2] 0.123 | [3] 0.081 | [4] -0.054 | entinostat -0.013 | vorinostat 0.023 | citarinostat -0.015 | silmitasertib -0.005 | [5] -0.015 | [6] -0.001

CTSB (UniProt P07858)
inactive: [1] -0.013 | [2] -0.043 | [4] 0.005 | entinostat -0.047 | vorinostat 0.016 | citarinostat -0.015 | silmitasertib 0.002 | [5] -0.067 | [6] -0.07
active: [3] -0.283

DTWD2 (UniProt Q8NBA8)
inactive: [1] 0.284 | [2] -0.03 | [3] -0.058 | [4] 0.068 | entinostat -0.079 | vorinostat 0 | citarinostat 0.152 | silmitasertib 0.089 | [5] 0.26 | [6] -0.123

ECH1 (UniProt Q13011)
inactive: [1] 0 | [2] -0.101 | [3] 0.295 | [4] -0.078 | entinostat -0.025 | vorinostat -0.015 | citarinostat 0.002 | silmitasertib -0.072 | [5] -0.076 | [6] 0.038

EIF2S3 (UniProt P41091)
inactive: [1] 0.034 | [2] 0.006 | [3] 0.163 | [4] 0.025 | entinostat -0.001 | vorinostat 0 | citarinostat -0.044 | silmitasertib -0.001 | [5] 0.066 | [6] -0.154
